Cruzain inh noDet: inhibitors of Trypanosoma cruzi cruzain without detergent; purified cruzain, Z-FR-AMC fluorescence, no detergent; 200,000 compounds, 2.3% hits; Potency, µM, actives largely listed as inhibitors; P25779; note: nearly all actives have a fitted effect of over 40% in size
Target sequence (P25779 123-467 limits assumed): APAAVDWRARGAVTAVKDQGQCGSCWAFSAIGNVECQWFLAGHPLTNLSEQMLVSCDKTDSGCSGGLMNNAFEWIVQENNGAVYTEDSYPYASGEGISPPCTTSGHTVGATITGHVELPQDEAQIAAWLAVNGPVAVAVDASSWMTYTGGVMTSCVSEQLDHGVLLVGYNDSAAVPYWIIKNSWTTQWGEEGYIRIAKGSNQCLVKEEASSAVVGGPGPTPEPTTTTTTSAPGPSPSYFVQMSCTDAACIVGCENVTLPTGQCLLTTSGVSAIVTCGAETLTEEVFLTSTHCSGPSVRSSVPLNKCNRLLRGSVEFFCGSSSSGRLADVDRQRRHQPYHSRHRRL
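Detergent-free condition (0.00005% Triton X-100) in acetate buffer pH 5.5 with DTT. 1.5 nM enzyme and compound were pre-mixed 15 min, then 2 uM Z-FR-AMC substrate added; reaction progress from fluorescence change between first and third reads (60 s).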
Cruzain inh Det: blocks cruzain activity in presence of Triton detergent; purified cruzain, Z-FR-AMC fluorescence, 0.01% Triton; Potency, µM, actives largely listed as inhibitors; 200,000 compounds, 0.43% hits; note: nearly all actives have a fitted effect of over 40% in size
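Detergent-containing arm of a paired screen for aggregation-based inhibition: 0.01% Triton X-100 present. Cruzain at 1.5 nM cleaved 2 uM Z-FR-AMC at pH 5.5 with 5 mM DTT; AMC fluorescence gain over 60 s measured activity.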
Numbers stand for hits; – = inactive; ? = inconclusive. Shown are actives, neighbours in structure and some others; about 2.4% of the full set was active somewhere. Calls come from the whole dose curve; as a rule, active = well fitted curve in the direction sought with a large enough effect; inconclusive = small, poorly fitted or top-dose-only effect, or another doubt; inactive = no such curve, though single readings can be large; an effect the other way counts as inactive or inconclusive.

SMILES	Cruzain inh noDet	Cruzain inh Det
CCCCC/C=C\C/C=C\C/C=C\C/C=C\CCCC(=O)C(F)(F)F	–	–
COc1cccc(NC(=O)Cn2c(=O)n(-c3ccccc3)c(=O)c3c2c2cc(OC)ccc2n3C)c1	–	–
CCNc1ccc(C(=O)N/N=C/c2c(C)nn(-c3ccccc3)c2N2CCCC2)cc1[N+](=O)[O-]	–	–
CCOC(=O)c1ccc(NC(=O)Cc2ccc(-n3c(CC)nc4cccnc43)cc2)cc1	?	–
CC(/C=N/NC(=S)Nc1cccc(S(=O)(=O)N(C)C)c1)c1ccccc1 (stereo not drawn)	–	–
Cc1ccc(C2c3cccn3CCN2S(=O)(=O)c2ccc([N+](=O)[O-])cc2)cc1 (stereo not drawn)	32µM	–
Cc1cccc(C)c1NC(=O)CSc1ncc2c(n1)-c1ccc(Cl)cc1N(Cc1ccccc1)S2(=O)=O	–	–
Cc1nc2nc(NC(=O)c3ccc(F)cc3)[nH]n2c(=O)c1Cc1ccccc1	?	–
COc1ccc(C2C=C(c3ccccc3)Nc3nc(NC(=O)/C=C/c4ccc(Cl)cc4)nn32)cc1 (stereo not drawn)	–	–
CCOc1cccc2cc(C(=O)N3CCc4ccccc43)c(=O)oc12	15.8µM	–
O=C(/C=C1\NC2(CCCC2)Cc2ccccc21)C(=O)N/N=C/c1ccccc1O	25µM	–
C[C@H]1[C@H](NC(=O)/C(=N/OC(C)(C)C(=O)O)c2csc(N)n2)C(=O)N1S(=O)(=O)O (stereo in doubt)	–	–
O=C(Nc1ccc(NC(=O)c2cccs2)cc1)c1ccc(Cl)cc1	–	–
O=C1OCCN1C(=O)[C@H]1[C@H](c2ccc([N+](=O)[O-])cc2)C(c2ccc(F)cc2)=NN1c1ccc(Br)cc1	8.91µM	–
Cc1cccc(-c2cccc(-c3cc(=O)oc4cc5c(cc34)OCO5)c2)c1	35µM	–
COc1cc(OC)c2c(-c3cccc(-c4ccc(O)cc4)c3)cc(=O)oc2c1	?	–
Cc1ccc2c(c1)-c1c(c(C(=O)NCCc3ccccc3)nn1C)CS2	–	–
Cc1ccccc1CN1c2ccccc2-c2nc(SCC(=O)NCc3ccccc3)ncc2S1(=O)=O	–	–
CCc1ccc(C(=O)COC(=O)CNC(=O)CNC(=O)Cc2ccccc2)cc1	–	–
CN(C)C(=O)Cl	–	–
C=CCSC1=N/C(=C/c2ccsc2)C(=O)N1c1ccccc1	–	–
Cc1ccc(-c2cc(-c3ccc(Cl)cc3)c(C#N)c(N)n2)o1	?	–
Oc1nc(Nc2cccc(Cl)c2)sc1/C=C1\C=Nc2ccccc21	?	–
Cc1ccc2[nH]c(=O)c(CN(Cc3ccccc3)Cc3nnnn3C3CCCC3)cc2c1	–	–
CCC1=C2CC[C@H]3C(=O)NC(=O)[C@H]3[C@H]2[C@@]2(C)C(=NCC(=O)OC)OC(=O)N2C1=O	–	–
SMILES	Cruzain inh noDet	Cruzain inh Det
Cc1cc(C)c(Cn2c(=O)n(CCC(=O)NCc3ccc4c(c3)OCO4)c(=O)c3ccccc32)c(C)c1	–	–
O=C(Oc1ccc([N+](=O)[O-])cc1)c1cccnc1	–	–
Cc1ccc(-c2nnn(CC(=O)NCC3CC3)n2)o1	–	–
NC(=S)N=Nc1c(O)[nH]c2ccccc12	13µM	?
O=C1S/C(=C/c2ccccc2)C(=O)N1CC(O)Cn1c2ccccc2c2ccccc21 (stereo not drawn)	–	–
COc1ccc(-c2cc(-c3cccs3)c(C#N)c(SCC(=O)NCc3ccccc3)n2)cc1	7.94µM	–
COc1cc2c(cc1NC(=O)CSCC(=O)O)oc1ccccc12	–	–
O=C(Nc1ccccc1)c1ccc(-c2ccc(Br)cc2)o1	–	–
Cc1ccc(OCCSc2nc3ccccc3n2CC(=O)N2CCCCC2)c(C)c1	–	–
COc1ccc(-c2noc(CC(=O)Nc3cc(OC)ccc3OC)n2)cc1	4µM	–
Cc1ccc(N2C(=O)C(Cl)=C(N3CCOCC3)C2=O)cc1Cl	7.9µM	7.1µM
O=C1CCCC2=C1C(c1ccc(Br)cc1)c1c([nH]c(=S)[nH]c1=O)N2 (stereo not drawn)	16µM	18µM
Cc1c(-c2ccc(O)cc2)nn(-c2ccc(O)cc2)c1-c1ccc(OCCN2CCCCC2)cc1	–	–
Cc1cccc2sc(NNC(=O)c3ccc(S(=O)(=O)N4CCc5ccccc5C4)cc3)nc12	7.9µM	–
CCC(SC1=N/C(=C/c2ccccc2)C(=O)N1c1ccccc1)C(=O)Nc1cc(C)on1 (stereo not drawn)	32µM	–
Cc1cc(C)cc(NC(=S)NCc2ccc3[nH]c4c(c3c2)CCCC4)c1	32µM	–
COc1cc2c(cc1OC)-c1cc(N3CCCc4ccccc43)nc(=O)n1CC2	–	–
Cc1cnc(CNc2ccnc(-c3ccccc3C(F)(F)F)n2)cn1	–	–
Cc1cccc(NC(=O)CSc2nc3ccc(NC(=O)COc4ccc(Cl)cc4)cc3s2)c1	7.94µM	–
CN(C)CCOC(=O)c1ccc(N)cc1	–	–
Cc1ccc(-n2c(C)cc(/C=c3/sc4nc5ccccc5n4c3=O)c2C)cc1	10µM	–
Cc1ccc(NC(=O)CCC(=O)OCC(=O)c2ccc(-c3ccccc3)cc2)cc1	–	–
